Laboratory results from PubChem BioAssay (NCATS).
Results filed as inconclusive are left out. The source made the active and inactive calls. Calls follow the shape of the dose curve; as a rule, active = well fitted curve in the direction sought with a large enough effect; inconclusive = small, poorly fitted or top-dose-only effect, or another doubt; inactive = no such curve, though single readings can be large; an effect the other way counts as inactive or inconclusive.

How the values were obtained:
[1] = qHTS assay for measurement of the activity of small molecule inhibitors on Zika virus induced Caspase-3 activity in human iPSC derived neural progenitor cells (hNPCs) (AID 1224857); also: nearly all actives have a fitted effect of over 65% in size
In short: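 In medium with heparin 2 ug/ml and cyclopamine 2 uM, hNPCs (350 cells/well) received compound for one hour and then Zika virus at 2 FFU/cell; caspase activity was measured by Caspase-Glo 3/7 luminescence 6 h post-infection.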

[2] = qHTS assay for measurement of the activity of small molecule inhibitors on Zika virus induced Caspase-3 activity in human astrocytoma cells (AID 1224859)
In short: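 A cell-based luminescent caspase-3/7 assay used SNB-19 cells infected with ZIKV (2 FFU/cell) for 6 h following 1 h compound pretreatment.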

[3] = qHTS assay to identify small molecule inhibitors of chordoma cells - UCH-1 (AID 1259355); also: nearly all actives have a fitted effect of over 55% in size
In short: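 800 cells/well, overnight attach; compounds pinned at 15 concs, then auranofin/camptothecin/doxorubicin/rubitecan/topotecan combo added; 48hr 37 C, 5% CO2; CellTiter-Glo, 30min RT, luminescence.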

[4] = qHTS assay to identify small molecule inhibitors of chordoma cells - UCH-2 (AID 1259356); also: series mostly up to about 46 µM
[5] = P-glycoprotein substrates identified in KB-8-5-11 adenocarcinoma cell line, qHTS therapeutic library screen (AID 1346987); conditions: outcome: dose series up to 44.5 µM; also: series mostly up to about 44 µM; nearly all actives have a fitted effect of over 65% in size
In short: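 Human cervical adenocarcinoma KB-8-5-11 cells, selected in colchicine to over-express P-gp and assayed without it, were exposed for 72 h to titrated compounds. An ATP-based luminescent viability signal gave AC50.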

Measured: outcome

Cc1cc(=O)[nH]c(=S)[nH]1
inactive: all assays above

CC(=O)OCC(COC(C)=O)OC(C)=O
inactive: all assays above

CC(=O)N[C@@H](CC(C)C)C(=O)O
inactive: all assays above

C[C@@H]1CCC[C@H](C)N1
inactive: all assays above

C=CCOc1ccccc1OCC(O)CNC(C)C (stereo not given)
inactive: all assays above

Cn1c([N+](=O)[O-])cnc1COC(N)=O
inactive: all assays above

CC(C(=O)O)c1ccc2c(c1)Cc1cccnc1O2 (stereo not given)
inactive: all assays above

CNCc1ccccc1
inactive: all assays above

O=C(O)c1ccc[n+]([O-])c1
inactive: all assays above

Nc1ccc(C(=O)Oc2ccccc2)c(O)c1
inactive: all assays above

CCOC(=O)c1cccnc1
inactive: all assays above

Cc1cc(NC(=O)C2=C(O)c3ccccc3S(=O)(=O)N2C)no1
inactive: all assays above

O=C(O)CCCCC1CCSS1 (stereo not given)
inactive: all assays above

Cc1c(C(=O)NCCO)[n+](=O)c2ccccc2n1[O-]
inactive: all assays above

OC(CCN1CCCC1)(c1ccccc1)C1CCCCC1 (stereo not given)
inactive: all assays above

O=C(O)c1ccc(OCCCOc2ccc(C(=O)O)cc2)cc1
inactive: all assays above

O[C@@H]1CO[C@H]2[C@@H]1OC[C@@H]2O
inactive: all assays above

COc1cc(O)cc(O)c1
inactive: all assays above

C/C=C1\[C@H]2C=C(C)C[C@]1(N)c1ccc(=O)[nH]c1C2
inactive: all assays above

CCOc1cc(NC(C)=O)ccc1C(=O)OC
inactive: all assays above

CC(=O)Nc1ccc(C(=O)O)cc1
inactive: all assays above

Cc1c(NC(C)C)c(=O)n(-c2ccccc2)n1C
inactive: all assays above

CC(C)CCOC(=O)c1ccc(N(C)C)cc1
inactive: all assays above

O=S1(=O)OC(c2ccc(O)cc2)(c2ccc(O)cc2)c2ccccc21
inactive: all assays above
